# A selection: hits, their analogues and other compounds. The true share with any hit is near 8%.
# KB-V1 MDR tox: kills drug-selected multidrug resistant KB-V1 cells; KB-V1 MDR cells viability, CellTiter-Glo, 72 h; Potency, µM (series often up to 46.1 µM), actives largely listed as cytotoxic; 400,000 tested, 3.4% active; AID 1347076; note: % is set by controls: 0 for no effect and ±100 for the full control effect; nearly all actives have a fitted effect of over 60% in size
#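 Readout: CellTiter-Glo luminescence, 10 min after addition. Cells: KB-V1 MDR subline, 72 h at 37 degrees C with compound. Analysis: corrected, normalized data fitted to concentration-effect curves.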
# MCF10A rerep: DNA re-replication induction in MCF 10a cells; MCF 10A DNA re-replication, Hoechst nuclear intensity, 48 h; Potency, µM (doses to about 46.1 µM), without a hit: at the highest dose activity, positive = re-replication, hits mostly activators; 350,000 tested, 2.9% active; AID 624296; note: % of control where 0% means no effect; nearly all actives have a fitted effect of over 50% in size
# HT1080NT lethal: kills 2HG-producing HT-1080-NT fibrosarcoma cells. HT-1080-NT fibrosarcoma viability, CellTiter-Glo ATP luminescence, 48 h. Potency, µM (series often up to 46.1 µM), inactives show at the top dose activity, negative = less viability, hits mostly cytotoxic. 360,000 tested, 1.6% active;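 note: NT is the 2HG producing partner of a matched IDH1 knockdown line; 0% = DMSO-treated cells and -100% = media-only wells without cells; nearly all actives have a fitted effect of over 55% in size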
#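 Toxicity toward the 2HG-producing NT line was scored as %Activity, normalised to DMSO and no-cell wells, from CellTiter-Glo luminescence after 48 hours' treatment.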
# SW480 rereplic: induces DNA re-replication in SW480 colon adenocarcinoma cells; SW480 DNA re-replication, Hoechst DNA content imaging, 48 h; Potency, µM (highest dose often 46.1 µM), without a hit: at the highest dose re-replication activation, usual class: activators; 340,000 tested, 1.8% active; note: % of control where 0% means no effect; nearly all actives have a fitted effect of over 55% in size
#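 Compounds, transferred as 23 nL by pin tool, were incubated with cells for 48 hr; DNA content per nucleus was then quantified by Hoechst staining and fluorescence plate imaging.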
# HT1080 IDH1KD tx: kills HT-1080 cells with IDH1 knockdown; HT-1080 IDH1 knockdown viability, ATP luminescence, 48 h; Potency, µM (top dose mostly 46.1 µM), for the others: at the top dose activity, negative = toxicity, hits mostly cytotoxic; 360,000 tested, 2% active;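 note: 0% = DMSO wells and -100% = cell-free medium wells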
#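 Luminescent ATP read-out (CellTiter-Glo, 10 min at room temperature) after 48 h compound exposure at 37 °C gave viability of IDH1-knockdown HT-1080 cells. Activity was normalised to DMSO and cell-free wells, then fitted as concentration-response curves.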
# KB-3-1 cytotox: kills parental KB-3-1 adenocarcinoma cells; 400,000 tested, 1.4% active; AID 1347075; Potency, µM (series often up to 46.1 µM), actives largely listed as cytotoxic; KB-3-1 viability, CellTiter-Glo ATP luminescence, 72 h; note: % is set by controls: 0 for no effect and ±100 for the full control effect; nearly all actives have a fitted effect of over 60% in size
#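 Multi-concentration cytotoxicity screen in KB-3-1 cells grown in DMEM lacking phenol red with 10% FBS. After 72 h at 37 °C with compound, ATP-dependent luminescence was recorded.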
# * = called active by the depositor; i = inactive; ? = inconclusive; . = not tested or not shown; ! = not active in a repeat. Calls come from the whole dose curve; as a rule, active = well fitted curve in the direction sought with a large enough effect; inconclusive = small, poorly fitted or top-dose-only effect, or another doubt; inactive = no such curve, though single readings can be large; an effect the other way counts as inactive or inconclusive. Potency is the fitted concentration of half-maximal effect.
SMILES,KB-V1 MDR tox,MCF10A rerep,HT1080NT lethal,SW480 rereplic,HT1080 IDH1KD tx,KB-3-1 cytotox
Nc1ccc2c(c1)C(=O)Cc1ccccc1S2,i,2%,-2%,5%,-14%,i
Cc1cc(C(=O)COC(=O)c2ccc[nH]c2=O)c(C)n1-c1ccc(F)cc1,18µM*,-10%,-2%,-29%,13%,i
O=C(COc1ccccc1F)Nc1ccc2[nH]c(=O)[nH]c2c1,6.5µM*,-2%,10%,-5%,1%,?
CCCCCC1CCC(C(=O)NNC(=S)NCC)CC1 (stereo not given),15µM*,?,6.3µM*,-4%,3.2µM*,?
COc1ccc(NC(=O)c2ccc(Br)c(S(=O)(=O)N3CCOCC3)c2)cc1,21µM*,-2%,-19%,8%,-13%,?
O=C(NCc1ccccc1)c1cc(-c2cccc(O)c2)on1,i,?,-6%,6.5µM*,0%,i
COc1ccc(Cl)cc1NC(=O)CN(C)C(=O)C1COc2ccccc2O1 (stereo not given),16µM*,8%,-9%,-2%,-4%,i
COc1ccc(NC(=O)CCN2CCN(S(=O)(=O)c3cc(Cl)ccc3Cl)CC2)cc1,i,-25%,6%,12%,0%,i
Brc1ccc(CSc2ccc3nnc(-c4cccnc4)n3n2)cc1,9.2µM*,?,?,-3%,?,i
COc1ccc(OC)c(/C=C/c2cc3ccccc3c[n+]2C)c1,i,.,.,.,.,?
O=C(Nc1ccc(Cl)c(S(=O)(=O)N2CCOCC2)c1)c1ccc(OCC2CCCO2)cc1 (stereo not given),i,18µM*,18µM*,-18%,26µM*,?
COc1ccc(/C=N/Nc2nc(N3CCCCC3)nc(N3CCCCC3)n2)cc1[N+](=O)[O-],i,?,-1%,5%,-1%,i
O=C(N/N=C\c1ccc(Cl)s1)C1COc2ccccc2O1 (stereo not given),?,?,?,16µM*,?,?
COc1ccc(Cn2ccc3nc(C)c(C(=O)Nc4cc(C)cc(C)c4)cc3c2=O)cc1,i,.,.,.,.,i
CCC(C)[C@H](NC(=O)NCc1ccc(Cl)cc1)C(=O)O (stereo not given in full),?,-2%,2%,-14%,-7%,i
CCn1nc(C(=O)Nc2nc(-c3ccccn3)cs2)c2ccccc2c1=O,i,10%,0%,-1%,-23%,i
Cc1cccc(NC(=O)C2CCN(S(=O)(=O)c3cccc4nsnc34)CC2)c1C,i,.,.,.,.,i
Cc1[nH]c2ccccc2c1SCC(=O)NNC(=O)Nc1ccc(OC(F)(F)F)cc1,i,13µM*,?,-3%,-23%,i
CCOc1ncccc1C(=O)N1CCCSC1=Nc1ccc(C(C)=O)cc1,i,0.92µM*,-2%,8%,-5%,i
c1ccc(-n2ncc3c(NCc4ccco4)ncnc32)cc1,i,13µM*,?,21µM*,?,i
CCOc1ccc(CCNC(=O)c2nn(-c3ccc(OC)cc3)c(=O)c3c2c2ccccc2n3C)cc1OCC,i,.,.,.,.,i
Cc1cccc(NCc2nc3ccccc3n2C)c1,?,-8%,-1%,-10%,4%,i
CCN=C1S/C(=C\c2sccc2C)C(=O)N1CC,13µM*,12%,18%,2%,5%,?
Cc1ccnc2c(Cl)cccc12,i,.,.,.,.,i
CCCc1ccc(C(=O)CCC(=O)NNC(=O)c2ccncc2)cc1,?,7%,9%,-7%,14%,10µM*
SMILES,KB-V1 MDR tox,MCF10A rerep,HT1080NT lethal,SW480 rereplic,HT1080 IDH1KD tx,KB-3-1 cytotox
O=C(c1cc(COc2ccc(F)cc2Cl)on1)N1CCCCCC1,i,?,-7%,9%,-1%,i
CCN1CCN(CCCNC(=O)CNC(=O)c2nn(-c3ccc(OC)cc3OC)c(=O)c3ccccc23)CC1,i,2%,13%,-5%,16%,i
O=P(COc1ccccc1)(c1ccccc1)c1ccccc1,15µM*,2%,-4%,-2%,3%,i
CCOc1cc(CNC(=O)Cn2c(-c3cccs3)cc3cc(F)ccc32)ccc1OC,12µM*,.,.,.,.,i
Cc1ccc(S(=O)(=O)Nc2ccccc2/C=N/c2nc3ccccc3n2C)cc1,i,13µM*,?,5%,21µM*,?
N=c1oc2ccc(Br)cc2cc1C(=O)NC1CCCCCC1,i,0%,0%,2%,9%,i
CC(=O)/C(N=Nc1cccc(C(F)(F)F)c1)=C(\C)O,i,-14%,14%,1%,14%,i
CN(C)c1cc(-c2ccccc2)nc(N)n1,?,?,-16%,?,-27%,21µM*
C#CCN(C[C@@H]1[C@@H](OC(=O)NC2CCCC2)[C@@H](OC(=O)NC2CCCC2)Cn2c(=O)ccc(=O)n21)S(=O)(=O)c1ccc(C)cc1,i,.,7.3µM*,.,8.2µM*,i
CC(C)N(C(=O)N1CCC(c2nc(-c3ccncc3)no2)CC1)C(C)C,10µM*,2%,-16%,0%,-24%,?
O=C(O/N=C\c1ccc(N2CCCCC2)c([N+](=O)[O-])c1)c1ccc(Cl)cc1Cl,?,-6%,0%,?,14%,i
COc1ccc2nc(NC(=O)c3ccc4ncsc4c3)sc2c1,i,15µM*,?,?,?,i
Cc1ccc(-c2nnn(CC(=O)Nc3ccc(S(=O)(=O)N4CCC(C)CC4)cc3)n2)cc1,?,2%,23µM*,8%,12µM*,i
O=C(/C=C/c1c(F)c(F)c(F)c(F)c1F)Nc1cccc([S+](=O)([O-])Nc2ccccc2F)c1,i,.,.,.,.,i
COc1cc(OC)cc(C(=O)N/N=C\c2ccoc2)c1,i,23µM*,3.7µM*,5.8µM*,5.8µM*,i
O=C1CCCN1CCCNC(=S)Nc1ccc(Cl)cc1Cl,i,0%,0%,-7%,-4%,i
Cc1nn(-c2ccccc2)c(Cl)c1C(=O)NCc1cccs1,15µM*,16%,14%,-3%,27%,i

# Screens (PubChem BioAssay)
